Data from paper PMC5540273 (PLoS ONE, 2017).

Legend:
Conditions in all cases: concentration: 1 μM, replicates: in singlicate; n = 1
[1] = test system: CAMK1
[2] = test system: CAMK2A
[3] = test system: CAMK2B
[4] = test system: CAMK2D
[5] = test system: CAMK2G
[6] = test system: CAMK4
[7] = test system: CAMKK1
[8] = test system: CAMKK2
[9] = test system: CASK
[10] = test system: T1, CDC2L1
T1 construct: gene CDK11B

[11] = test system: CDC2L2
[12] = test system: T2, CDC2L5
T2 construct: gene CDK13

[13] = test system: T3, CDK11
T3 construct: gene CDK19

[14] = test system: CDK2
[15] = test system: CDK3
[16] = test system: CDK4-cyclinD1
[17] = test system: CDK4-cyclinD3
[18] = test system: CDK4
[19] = test system: CDK5
[20] = test system: CDK7
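Further: KINOMEscan kinase panel screen.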

| SMILES | %Inh [1] | %Inh [2] | %Inh [3] | %Inh [4] | %Inh [5] | %Inh [6] | %Inh [7] | %Inh [8] | %Inh [9] | %Inh [10] | %Inh [11] | %Inh [12] | %Inh [13] | %Inh [14] | %Inh [15] | %Inh [16] | %Inh [17] | %Inh [18] | %Inh [19] | %Inh [20] |
| --- | --- | --- | --- | --- | --- | --- | --- | --- | --- | --- | --- | --- | --- | --- | --- | --- | --- | --- | --- | --- |
| Cc1occc1-c1ncc(OC[C@@H](N)Cc2c[nH]c3ccccc23)cc1-c1ccc2[nH]nc(C)c2c1.O=C(O)C(F)(F)F [GSK682037] | 25% | 20% | 27% | 47% | 52% | 0% | 19% | 16% | 11% | 0% | 6% | 0% | 35% | 0% | 2% | 0% | 0% | 0% | 0% | 30% |
| COc1cc(Nc2nccc(N3CCC(NC(=O)c4cc5ccccc5s4)C3)n2)cc(OC)c1OC (centres unmarked) [GSK1379760] | 17% | 0% | 1% | 0% | 29% | 0% | 12% | 0% | 12% | 0% | 5% | 0% | 19% | 0% | 11% | 41% | 0% | 14% | 0% | 16% |
| O=c1[nH]cc(-c2ccc(N3CCOCC3)cc2)c2sc(-c3cn[nH]c3)cc12 [GSK2276055] | 31% | 2% | 2% | 18% | 25% | 0% | 29% | 22% | 15% | 4% | 12% | 0% | 0% | 0% | 6% | 0% | 21% | 0% | 0% | 2% |
| O=C(NC1CCN(c2ccnc(Nc3ccc(F)cc3)n2)C1)c1cc2ccccc2s1 (centres unmarked) [GSK1379716] | 26% | 0% | 0% | 7% | 23% | 13% | 10% | 17% | 22% | 0% | 14% | 0% | 36% | 0% | 18% | 14% | 0% | 0% | 7% | 0% |
| O=C(Nc1n[nH]c2nc(-c3ccc(O)cc3)ccc12)C1CC1 [SB-710363] | 0% | 19% | 19% | 5% | 0% | 0% | 8% | 17% | 31% | 0% | 0% | 69% | 0% | 75% | 84% | 83% | 78% | 0% | 0% | 41% |
| Cc1ccc(S(=O)(=O)Nc2ccc(Nc3nccc(Nc4cccc5[nH]ncc45)n3)cc2)cc1 [GSK581271] | 24% | 0% | 0% | 4% | 8% | 0% | 0% | 9% | 45% | 0% | 0% | 0% | 0% | 21% | 17% | 0% | 0% | 15% | 0% | 0% |
| C[C@@H](Oc1cc(-n2cnc3cc(-c4ccnc(NCCS(C)(=O)=O)c4)ccc32)sc1C(N)=O)c1ccccc1Cl [GSK907232] | 15% | 0% | 0% | 5% | 33% | 0% | 21% | 80% | 57% | 0% | 5% | 0% | 20% | 13% | 16% | 0% | 0% | 0% | 0% | 0% |
| Nc1ncnc2c1nc(-c1ccccc1)n2-c1ccccc1 [SKF-97293] | 13% | 3% | 1% | 18% | 4% | 0% | 0% | 6% | 17% | 0% | 5% | 48% | 7% | 12% | 13% | 21% | 0% | 21% | 3% | 41% |
| O=C(Nc1ccccc1F)NC1CCN(c2ccnc(Nc3ccc(F)cc3)n2)CC1 [GSK1379800] | 0% | 0% | 0% | 3% | 15% | 0% | 0% | 3% | 0% | 0% | 34% | 0% | 9% | 0% | 0% | 2% | 0% | 28% | 0% | 0% |
| c1ccc(-c2n[nH]cc2Nc2ccnc3ccccc23)nc1 [GW694077] | 20% | 21% | 17% | 19% | 23% | 0% | 13% | 28% | 33% | 0% | 6% | 0% | 6% | 0% | 7% | 58% | 46% | 37% | 0% | 47% |
| COc1ccc(Nc2nccc(N3CCC(NC(=O)Nc4cccc(OC)c4)C3)n2)cc1 (centres unmarked) [GSK1379742] | 0% | 0% | 0% | 2% | 9% | 4% | 5% | 4% | 13% | 0% | 0% | 0% | 56% | 0% | 27% | 0% | 0% | 13% | 0% | 0% |
| CNC(=O)c1ccccc1Nc1nc(Nc2ccc(N3CCOCC3)cc2)ncc1Cl.Cl [GSK1576028] | 77% | 25% | 14% | 22% | 49% | 0% | 93.2% | 95% | 71% | 16% | 20% | 0% | 0% | 39% | 31% | 47% | 45% | 28% | 29% | 96.6% |
| Clc1ccc(-c2nn3ncccc3c2-c2ccnc(Nc3ccc4c(c3)OCCO4)n2)cc1 [GW829116] | 0% | 0% | 0% | 0% | 0% | 3% | 0% | 0% | 15% | 0% | 0% | 0% | 0% | 0% | 0% | 0% | 0% | 0% | 7% | 0% |
| O=C(Nc1cccc(-c2nn3ccccc3c2-c2ccnc(Nc3cccc(F)c3)n2)c1)c1c(F)ccc(F)c1Cl [GSK357952] | 12% | 0% | 0% | 0% | 0% | 13% | 0% | 0% | 4% | 0% | 0% | 0% | 0% | 0% | 1% | 0% | 0% | 53% | 0% | 0% |
| COc1ccc(-c2coc3ccc(-c4nnc(SCc5ccc(OC)c(C(F)(F)F)c5)o4)cc23)cc1 | 0% | 0% | 1% | 7% | 0% | 12% | 1% | 2% | 1% | 0% | 17% | 0% | 57% | 1% | 0% | 2% | 0% | 0% | 14% | 0% |
| Cl.c1ccc(-c2ccc3c(Nc4ccc5[nH]ncc5c4)ccnc3c2)nc1 [GW440137] | 11% | 0% | 0% | 12% | 16% | 0% | 0% | 19% | 13% | 0% | 16% | 0% | 3% | 0% | 0% | 0% | 29% | 0% | 0% | 8% |
| Cl.Cl.NCC(C(=O)Nc1cc(Br)c(-c2ccnc3[nH]ccc23)s1)c1ccccc1 (centres unmarked) [GSK1269851] | 0% | 100% | 100% | 8% | 12% | 0% | 8% | 0% | 25% | 1% | 4% | 0% | 17% | 0% | 5% | 0% | 2% | 15% | 0% | 24% |
| Nc1ncc(-c2ccc3nccc(-c4ccncc4)c3c2)cc1S(=O)(=O)N1CCOCC1 [GSK1627798] | 27% | 0% | 0% | 0% | 49% | 0% | 57% | 78% | 48% | 0% | 0% | 0% | 40% | 1% | 6% | 0% | 47% | 0% | 0% | 72% |
| Cn1cc(-c2[nH]c3cc(NC(=O)[C@H](N)C4CCCCC4)cc4c3c2C=NNC4=O)cn1 | 49% | 68% | 15% | 76% | 73% | 0% | 60% | 56% | 6% | 2% | 6% | 0% | 15% | 8% | 0% | 0% | 0% | 0% | 11% | 41% |
